These results are taken from publication PMC5540273 (PLoS ONE, 2017).

The structures appear in SMILES notation.
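Further: KINOMEscan kinase panel screen.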

For one experiment, the system named is LATS2. To be noted: concentration: 1 μM, replicates: in singlicate; n = 1.
Consider `COc1cc2ncnc(Nc3ccc(OCc4ccccc4Br)c(Cl)c3)c2cc1OC.Cl` [GI261590], for which the “%Inh” value worked out at 3%.
The same measure, in the same setting: the same measure for `CSc1nn2c(=O)cc(N3CCOCC3)nc2n1Cc1cccc(Cl)c1Cl` [GSK2347225]: 9%; for `Fc1cccc(COc2ccc(Nc3ncnc4sc(-c5ccc[nH]5)cc34)cc2Cl)c1` [GW707818]: 0%; for `Cl.O=S(=O)(c1cccc(F)c1)c1ccc(Nc2ncnc3cc(Br)sc23)cc1Cl` [GSK306886]: 0%.
With `CN1c2ccc(-c3ccc(C(=O)NCCO)cc3)cc2-c2[nH]ncc2S1(=O)=O`, the “%Inh” value was 11%.
On the same count and under the same terms, the same measure for `Nc1nc(-c2ccc3c(N)n[nH]c3c2)cc(N2CCCCC2)n1` [GSK2228768]: 0%; for `Cn1ccc2ncnc(Oc3ccc(NC(=O)Nc4cccnc4)c(Cl)c3)c21`: 0%.
For `Clc1cc(Nc2ncnc3cc[nH]c23)ccc1OCc1ccccn1`, the “%Inh” value is 29%.
The same measure, in the same setting: in the case of `Cl.Cl.c1ccc(-c2cc3ccncc3cc2OC2CCNCC2)cc1` [GSK1122999] it was 50%.
Same read-out and setting: the same measure for `Fc1ccc(Nc2nccc(-c3c(-c4ccc(Cl)cc4)nn4ncccc34)n2)cc1F` [GW829058]: 19%; for `C[C@H]1CC[C@@H](C(=O)Nc2ccccc2)CN1c1cc(-c2ccc3c(N)n[nH]c3c2)nc(N)n1` [GSK2283293]: 9%; for `FC(F)(F)c1cc(Nc2nccc(-c3c(-c4ccc(Cl)cc4)nn4ncccc34)n2)ccc1Cl` [GW829351]: 0%.
Still for that read-out and setting: in the case of `FC(F)(F)c1ccc(-c2cc(-c3c[nH]nc3-c3ccccn3)ccn2)cc1` [GW599550] it was 40%; in that of `Nc1nc(-c2cccnc2)c(-c2ccnc3ccccc23)s1` [GW684083], 26%; in that of `Cl.c1ccc(Cn2ncc3cc(Nc4ncnc5ccccc45)ccc32)cc1` [GW273749], 0%.
As for `O=C(NCCCN1CCCC1=O)c1cnc(NCc2cc(Cl)ccc2Cl)nc1NC1CCNCC1`, the “%Inh” value stood at 29%.
On the same count and under the same terms, in the case of `Cc1ccc(O)cc1Nc1cc(C(F)(F)F)nc2ccc(-c3ccncc3)cc12` [GW630823] it was 0%.
`C[C@@H]1CCN(C(=O)CO)C[C@@H]1N(C)c1ncnc2[nH]ccc12`: the “%Inh” value came out at 16%.
On the same count and under the same terms, in the case of `COc1ccc(NC(=O)Nc2ccc(C)c(-c3ccc(C(=O)Nc4ccncc4)cc3)c2)cc1` [GSK1398475] it was 6%; in that of `O=c1cc(N2CCOCC2)nc2n(Cc3cccc(Cl)c3)ccn12` [GSK2296823], 46%; in that of `CC(C)N1CCC(n2cnc(-c3ccc(F)cc3)c2-c2ccnc(N)n2)CC1` [SB-223132], 0%.
Still for that read-out and setting: in the case of `Clc1cccc(-c2nc(Nc3ccncc3)c3ccccc3n2)c1` [GW873004] it was 0%.
`COC(=O)c1c(-c2ccccc2)c2cc(Cl)ccc2c(=O)n1Cc1ccc(S(C)(=O)=O)cc1`: the “%Inh” value worked out at 19%.
Same read-out and setting: the same measure for `Oc1ccc2ncnc(Nc3ccc(OCc4ccccc4)cc3)c2c1` [GI262866]: 0%; for `COc1cc2c(Nc3cccc(NC(=O)c4ccccc4)c3)ncnc2cc1OCCCN1CCOCC1` [GSK223810]: 0%; for `CCc1nc(-c2cccc(C)c2)c(-c2ccnc(NC(=O)c3ccccc3)c2)s1`: 100%.
Same read-out and setting: the same measure for `Clc1ccc(-c2cc(-c3c[nH]nc3-c3ccccn3)ccn2)cc1` [GW681251]: 0%.
The same measure, in the same setting: the same measure for `Nc1nc(-c2ccc3c(N)n[nH]c3c2)cc(N2CCC[C@@H](C(=O)Nc3ccccc3)C2)n1.O=C(O)C(F)(F)F.O=C(O)C(F)(F)F` [GSK2288359]: 16%; for `CCn1c(-c2ccncc2)nc2cnccc21` [SB-735216]: 9%.
Take `Cn1ccc2ncnc(Nc3ccc(Oc4cccc(Cl)c4)c(Cl)c3)c21`: the “%Inh” value amounted to 0%.
On the same count and under the same terms, the same measure for `Fc1ccc(-c2ncn(CCCNCc3ccccc3)c2-c2ccncc2)cc1`: 34%; for `CC(C)(C)OC(=O)NC1CCCN(c2cc(-c3ccc4c(N)n[nH]c4c3)nc(N)n2)C1` (stereo not shown) [GSK2286096]: 0%.
Turning to `CC(=O)Nc1n[nH]c2ncc(-c3ccccc3)cc12` [SB-548492], the “%Inh” value was determined as 4%.
Still for that read-out and setting: in the case of `COc1ccc(Nc2nccc(N3CCC(NC(=O)Nc4ccc5c(c4)OCO5)C3)n2)cc1` (stereo not shown) [GSK1379745] it was 0%; in that of `CN1CCC(n2cnc(-c3ccc(F)cc3)c2-c2ccnc(NC3CCNCC3)n2)CC1` [SB-229482], 8%.

In a further experiment the test system is LCK. The following applies: concentration: 1 μM, replicates: in singlicate; n = 1.
`COc1cc2ncnc(Nc3ccc(OCc4ccccc4Br)c(Cl)c3)c2cc1OC.Cl` [GI261590]: the “%Inh” value is reported as 57%.
Still for that read-out and setting: in the case of `CSc1nn2c(=O)cc(N3CCOCC3)nc2n1Cc1cccc(Cl)c1Cl` [GSK2347225] it was 31%; in that of `Fc1cccc(COc2ccc(Nc3ncnc4sc(-c5ccc[nH]5)cc34)cc2Cl)c1` [GW707818], 8%; in that of `Cl.O=S(=O)(c1cccc(F)c1)c1ccc(Nc2ncnc3cc(Br)sc23)cc1Cl` [GSK306886], 15%.
Still for that read-out and setting: in the case of `CN1c2ccc(-c3ccc(C(=O)NCCO)cc3)cc2-c2[nH]ncc2S1(=O)=O` it was 28%.
The same measure, in the same setting: the same measure for `Nc1nc(-c2ccc3c(N)n[nH]c3c2)cc(N2CCCCC2)n1` [GSK2228768]: 3%; for `Cn1ccc2ncnc(Oc3ccc(NC(=O)Nc4cccnc4)c(Cl)c3)c21`: 0%.
With `Clc1cc(Nc2ncnc3cc[nH]c23)ccc1OCc1ccccn1`, the “%Inh” value is on record as 7%.
As for `Cl.Cl.c1ccc(-c2cc3ccncc3cc2OC2CCNCC2)cc1` [GSK1122999], the “%Inh” value was 38%.
As for `Fc1ccc(Nc2nccc(-c3c(-c4ccc(Cl)cc4)nn4ncccc34)n2)cc1F` [GW829058], the “%Inh” value is 11%.
For `C[C@H]1CC[C@@H](C(=O)Nc2ccccc2)CN1c1cc(-c2ccc3c(N)n[nH]c3c2)nc(N)n1` [GSK2283293], the “%Inh” value is 5%.
Still for that read-out and setting: in the case of `FC(F)(F)c1cc(Nc2nccc(-c3c(-c4ccc(Cl)cc4)nn4ncccc34)n2)ccc1Cl` [GW829351] it was 0%; in that of `FC(F)(F)c1ccc(-c2cc(-c3c[nH]nc3-c3ccccn3)ccn2)cc1` [GW599550], 25%.
On the same count and under the same terms, the same measure for `Nc1nc(-c2cccnc2)c(-c2ccnc3ccccc23)s1` [GW684083]: 17%; for `Cl.c1ccc(Cn2ncc3cc(Nc4ncnc5ccccc45)ccc32)cc1` [GW273749]: 15%; for `O=C(NCCCN1CCCC1=O)c1cnc(NCc2cc(Cl)ccc2Cl)nc1NC1CCNCC1`: 15%.
The same measure, in the same setting: in the case of `Cc1ccc(O)cc1Nc1cc(C(F)(F)F)nc2ccc(-c3ccncc3)cc12` [GW630823] it was 14%; in that of `C[C@@H]1CCN(C(=O)CO)C[C@@H]1N(C)c1ncnc2[nH]ccc12`, 20%; in that of `COc1ccc(NC(=O)Nc2ccc(C)c(-c3ccc(C(=O)Nc4ccncc4)cc3)c2)cc1` [GSK1398475], 47%.
As to `O=c1cc(N2CCOCC2)nc2n(Cc3cccc(Cl)c3)ccn12` [GSK2296823], the “%Inh” value is listed as 17%.
Same read-out and setting: in the case of `CC(C)N1CCC(n2cnc(-c3ccc(F)cc3)c2-c2ccnc(N)n2)CC1` [SB-223132] it was 14%; in that of `Clc1cccc(-c2nc(Nc3ccncc3)c3ccccc3n2)c1` [GW873004], 31%.
Still for that read-out and setting: in the case of `COC(=O)c1c(-c2ccccc2)c2cc(Cl)ccc2c(=O)n1Cc1ccc(S(C)(=O)=O)cc1` it was 13%.
Turning to `Oc1ccc2ncnc(Nc3ccc(OCc4ccccc4)cc3)c2c1` [GI262866], the “%Inh” value is 2%.
Still for that read-out and setting: in the case of `COc1cc2c(Nc3cccc(NC(=O)c4ccccc4)c3)ncnc2cc1OCCCN1CCOCC1` [GSK223810] it was 84%; in that of `CCc1nc(-c2cccc(C)c2)c(-c2ccnc(NC(=O)c3ccccc3)c2)s1`, 0%; in that of `Clc1ccc(-c2cc(-c3c[nH]nc3-c3ccccn3)ccn2)cc1` [GW681251], 13%.
Regarding `Nc1nc(-c2ccc3c(N)n[nH]c3c2)cc(N2CCC[C@@H](C(=O)Nc3ccccc3)C2)n1.O=C(O)C(F)(F)F.O=C(O)C(F)(F)F` [GSK2288359], the “%Inh” value was 0%.
Still for that read-out and setting: the same measure for `CCn1c(-c2ccncc2)nc2cnccc21` [SB-735216]: 0%; for `Cn1ccc2ncnc(Nc3ccc(Oc4cccc(Cl)c4)c(Cl)c3)c21`: 0%; for `Fc1ccc(-c2ncn(CCCNCc3ccccc3)c2-c2ccncc2)cc1`: 40%.
Still for that read-out and setting: in the case of `CC(C)(C)OC(=O)NC1CCCN(c2cc(-c3ccc4c(N)n[nH]c4c3)nc(N)n2)C1` (stereo not shown) [GSK2286096] it was 0%; in that of `CC(=O)Nc1n[nH]c2ncc(-c3ccccc3)cc12` [SB-548492], 30%; in that of `COc1ccc(Nc2nccc(N3CCC(NC(=O)Nc4ccc5c(c4)OCO5)C3)n2)cc1` (stereo not shown) [GSK1379745], 24%.
For the compound `CN1CCC(n2cnc(-c3ccc(F)cc3)c2-c2ccnc(NC3CCNCC3)n2)CC1` [SB-229482], the “%Inh” value came out at 0%.
